The record followed here is PubChem BioAssay (NCI).

Molecules are shown by their SMILES. About 83,000 compounds went through this panel and 20% of them were active in at least one assay; those are over-represented in the sample as a whole.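 Values shown are percent growth following 48 h exposure of cells in 96-well plates to a single concentration of compound; below 10 was considered active.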 A number with no mark means an inactive call. Activity calls are given as the source filed them.

Among the test systems are SR leukemia; RPMI-8226 leukemia; OVCAR-8 ovarian; OVCAR-5 ovarian; OVCAR-4 ovarian; SK-OV-3 ovarian; IGROV1 ovarian; OVCAR-3 ovarian; NCI/ADR-RES ovarian.
Common to all, as to assay: NCI-60 one-dose screen, 48 h (100 = growth as untreated, 0 = no growth, -100 = all killed)
Common to all, as to conditions: 10 µM unless noted

For `CC(=O)CC(=O)OC/C=C(/C)CCC=C(C)C`, the growth in the assay with SR leukemia was 92.2%; with RPMI-8226 leukemia, 112%; with OVCAR-8 ovarian, 103%; in the assay on OVCAR-5 ovarian, 100%; with OVCAR-4 ovarian it was 113%; in the assay with SK-OV-3 ovarian, 111%. Further, the growth with IGROV1 ovarian is 116%; in the assay with OVCAR-3 ovarian it was 110%; in the assay on NCI/ADR-RES ovarian, 102%.

On to `CCOC(=O)C1CCCN1C(=O)C1(NC(C)=O)CCCC1` (stereo not given), for which the growth in the assay with SR leukemia is 102%; with RPMI-8226 leukemia, 95.7%; in the assay with OVCAR-8 ovarian, 103%; in the assay with OVCAR-5 ovarian it was 96.4%; with OVCAR-4 ovarian, 105%; in the assay with SK-OV-3 ovarian it was 104%. The growth in the assay on IGROV1 ovarian was 96.8%; in the assay with OVCAR-3 ovarian it was 103%; in the assay on NCI/ADR-RES ovarian, 103%.

For `COc1ccc2cc(C(C)C(=O)Nc3ccc(S(=O)(=O)Nc4cc(C)on4)cc3)ccc2c1` (stereo not given), the growth was 100% in the assay with SR leukemia; 96.6% in the assay on RPMI-8226 leukemia; 95.8% with OVCAR-8 ovarian; 112% with OVCAR-5 ovarian; 100% in the assay on OVCAR-4 ovarian; 101% with SK-OV-3 ovarian. Further, the growth was 114% in the assay with IGROV1 ovarian, 110% in the assay on OVCAR-3 ovarian and 105% in the assay with NCI/ADR-RES ovarian.

Take `C/C(=C\c1ccc2ccccc2c1)[N+](=O)[O-]`: the growth is 4.41% (active) in the assay with SR leukemia; -33.9% (active) with RPMI-8226 leukemia; 11.7% with OVCAR-8 ovarian; 82.6% in the assay on OVCAR-5 ovarian; 87.6% in the assay with OVCAR-4 ovarian; 99.4% in the assay on SK-OV-3 ovarian. For the same compound, the growth with IGROV1 ovarian was -20% (active); in the assay on OVCAR-3 ovarian, -76.6% (active); in the assay on NCI/ADR-RES ovarian, 88.4%.

Take `N=C(N)N=Nc1ccc(NN=C(N)N)c2ccccc12`: the growth in the assay with SR leukemia was 109%; with RPMI-8226 leukemia, 110%; in the assay with OVCAR-8 ovarian it was 96.2%; in the assay with OVCAR-5 ovarian it was 108%; in the assay with OVCAR-4 ovarian, 106%; in the assay on SK-OV-3 ovarian, 88.1%. Further, the growth is 107% with IGROV1 ovarian, 127% in the assay with OVCAR-3 ovarian and 110% with NCI/ADR-RES ovarian.

Take `COC(=O)[C@H](Cc1cn(C)cn1)NC(=O)[C@@H](NC(=O)Nc1cc(C(F)(F)F)cc(C(F)(F)F)c1)C(C)(C)C`: the growth is -41.3% [100 µM] (active) in the assay on SR leukemia; -53.8% [100 µM] (active) in the assay with RPMI-8226 leukemia; -55.2% [100 µM] (active) in the assay with OVCAR-8 ovarian; 39.7% [100 µM] with OVCAR-5 ovarian; -71.5% [100 µM] (active) in the assay with OVCAR-4 ovarian; -25.6% [100 µM] (active) in the assay with SK-OV-3 ovarian. Besides, the growth in the assay with IGROV1 ovarian was -63% [100 µM] (active); with OVCAR-3 ovarian, -99.3% [100 µM] (active); in the assay with NCI/ADR-RES ovarian, 78.1% [100 µM].

In the case of `CNc1ccc(Nc2ccc(S(=O)(=O)O)cc2)c2c1C(=O)c1ccccc1C2=O`, the growth in the assay on SR leukemia is 99.7%; in the assay with RPMI-8226 leukemia it was 107%; with OVCAR-8 ovarian, 101%; with OVCAR-5 ovarian, 98.7%; in the assay with OVCAR-4 ovarian, 109%; with SK-OV-3 ovarian, 117%. Moreover, the growth is 105% with IGROV1 ovarian, 121% with OVCAR-3 ovarian and 108% in the assay with NCI/ADR-RES ovarian.

For `CC(O)CCC(C)[N+](=O)[O-]` (stereo not given), the growth with SR leukemia was 95.8%; in the assay with RPMI-8226 leukemia it was 101%; in the assay on OVCAR-8 ovarian it was 104%; with OVCAR-5 ovarian it was 102%; with OVCAR-4 ovarian, 103%; with SK-OV-3 ovarian it was 101%. Also, the growth is 105% with IGROV1 ovarian, 108% in the assay with OVCAR-3 ovarian and 111% with NCI/ADR-RES ovarian.

Take `N#Cc1ccc(OCc2nc(N)nc(N)c2-c2ccc(Cl)c(Cl)c2)cc1`: the growth in the assay with SR leukemia is 26%; in the assay on RPMI-8226 leukemia it was 67.7%; with OVCAR-8 ovarian it was 19.5%; with OVCAR-5 ovarian it was 36.9%; in the assay on OVCAR-4 ovarian, 98.6%; in the assay with SK-OV-3 ovarian, 38.5%. The growth with IGROV1 ovarian is 24.3%; in the assay with OVCAR-3 ovarian it was 45.8%; in the assay on NCI/ADR-RES ovarian it was 38.9%.

For `CC(=O)Nc1ccc(S(=O)(=O)Cl)cc1`, the growth with SR leukemia was 86.8%; in the assay on RPMI-8226 leukemia it was 100%; in the assay with OVCAR-8 ovarian it was 113%; in the assay with OVCAR-5 ovarian it was 109%; with OVCAR-4 ovarian, 110%; in the assay with SK-OV-3 ovarian, 106%. The growth was 116% in the assay on IGROV1 ovarian, 112% in the assay on OVCAR-3 ovarian and 116% with NCI/ADR-RES ovarian.

As to `CC(C)(CNC1CCCCC1)OC(=O)c1ccccc1`, the growth is 106% with SR leukemia; 106% in the assay on RPMI-8226 leukemia; 101% in the assay with OVCAR-8 ovarian; 114% in the assay with OVCAR-5 ovarian; 110% with OVCAR-4 ovarian; 106% in the assay on SK-OV-3 ovarian. Besides, the figures for the growth in the assay with IGROV1 ovarian, in the assay on OVCAR-3 ovarian and in the assay on NCI/ADR-RES ovarian were 106%, 102% and 103%, respectively.

As for `COc1ccccc1CNCCCN1C(=O)c2ccc3c4c(ccc(c24)C1=O)C(=O)N(CCCNCc1ccccc1OC)C3=O`, the growth is -45.7% (active) with SR leukemia; -31.8% (active) in the assay with RPMI-8226 leukemia; -47.1% (active) in the assay with OVCAR-8 ovarian; -27.4% (active) in the assay on OVCAR-5 ovarian; -96.5% (active) with OVCAR-4 ovarian; 0% (active) in the assay with SK-OV-3 ovarian. Also, the growth was -58.2% (active) in the assay with IGROV1 ovarian, -59.9% (active) in the assay with OVCAR-3 ovarian and -2.55% (active) in the assay with NCI/ADR-RES ovarian.

For the compound `CCCCN(CCC)CCCCCCCCCCN1CCCc2ccccc21`, the growth in the assay on SR leukemia is 10.5%; in the assay on RPMI-8226 leukemia, -2.32% (active); in the assay on OVCAR-8 ovarian it was 102%; in the assay with OVCAR-5 ovarian it was 108%; in the assay with OVCAR-4 ovarian, 79.4%; with SK-OV-3 ovarian, 81.4%. Further, the growth was 48.5% with IGROV1 ovarian, 53.7% with OVCAR-3 ovarian and 90.1% in the assay on NCI/ADR-RES ovarian.

As to `CCS(=O)(=O)N[C@@H]1O[C@H](COC(C)=O)C(OC(C)=O)[C@H](OC(C)=O)C1OC(C)=O` (stereo not given in full), the growth with SR leukemia is 104%; with RPMI-8226 leukemia, 105%; in the assay on OVCAR-8 ovarian it was 98.6%; in the assay with OVCAR-5 ovarian it was 98.8%; with OVCAR-4 ovarian, 102%; in the assay on SK-OV-3 ovarian, 97.3%. Moreover, the values for the growth in the assay on IGROV1 ovarian, in the assay on OVCAR-3 ovarian and in the assay with NCI/ADR-RES ovarian were 106%, 101% and 108%, respectively.

For the compound `Oc1ccc([S+](c2ccc(O)cc2)c2ccc(O)cc2)cc1`, the growth is 89.1% in the assay with SR leukemia; 96% in the assay with RPMI-8226 leukemia; 94.3% in the assay with OVCAR-8 ovarian; 101% in the assay with OVCAR-5 ovarian; 107% in the assay on OVCAR-4 ovarian; 106% with SK-OV-3 ovarian. Also, the results for the growth in the assay with IGROV1 ovarian, in the assay on OVCAR-3 ovarian and with NCI/ADR-RES ovarian were 110%, 114% and 112%, respectively.
